Experimental data from PubChem BioAssay (Tox21).
Records with an inconclusive call do not appear. Activity calls are given as the source filed them. Unless noted, the call rests on the fitted dose curve.

How the values were obtained:
[1] = Nuclear factor erythroid 2-related factor 2/antioxidant responsive element (Nrf2/ARE) small molecule agonists: qHTS cell viability counter screen in human keratinocytes (AID 1919968; active means well fitted curve in the direction sought with a large enough effect in the repeat runs; an effect the other way counts as inactive or inconclusive; further: nearly all actives have a fitted effect of over 55% in size; further: potency means the concentration at half of the fitted maximal effect)
How it was run: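 KeratinoSens cells (HaCaT keratinocytes stably carrying an ARE-luciferase reporter) were seeded at 1,500 cells/well and rested 5 h at 37 C/5% CO2. They were then exposed to compounds in DMSO for 23 h. Viability was read by CellTiter-Fluor fluorescence after 1 h.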

[2] = Nuclear factor erythroid 2-related factor 2/antioxidant responsive element (Nrf2/ARE) small molecule agonists: luciferase reporter gene qHTS assay in human keratinocytes (AID 1919969); further: nearly all actives have a fitted effect of over 35% in size; further: potency means the concentration at half of the fitted maximal effect
[3] = biological target: Gonadotropin-releasing hormone receptor (Homo sapiens) (UniProt P30968); assay: Human gonadotropin-releasing hormone receptor (GnRHR) small molecule agonists, calcium flux assay in GnRHR-HEK293 cells (AID 1920063); further: nearly all actives have a fitted effect of over 35% in size
How it was run: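 HEK293 cells stably expressing human GnRHR were plated 18 h at 37 °C, loaded with calcium dye 1 h at 37 °C, then given compound in agonist mode; fluorescence (Ex/Em 480/540) read kinetically for 3 min at 1 s intervals.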

[4] = biological target: KiSS-1 receptor (Homo sapiens) (UniProt Q969F8); assay: Human kisspeptin (KISS1R) small molecule agonists, calcium flux assay in KISS1R-HEK293 cells (AID 1920064; active means well fitted curve in the direction sought with a large enough effect in the repeat runs; an effect the other way counts as inactive or inconclusive)
How it was run: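 HEK293 cells stably expressing human KISS1R were plated 18 h at 37 °C, loaded with calcium dye for 1 h at 37 °C, then given compound by pin tool. Fluorescence (Ex/Em 480/540) was read kinetically for 3 min.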

[5] = G protein-coupled receptor (GPCR) small molecule agonists, calcium flux assay: HEK293 wild type cell line counter screen (AID 1920065)
How it was run: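 Cells were plated and cultured 18 h at 37 C/5% CO2, then loaded with calcium dye for 1 h at 37 C. Compounds in DMSO were pin-transferred in agonist mode, and fluorescence (Ex/Em 480/540) was read kinetically for 3 min at 1 s intervals.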

[6] = p53 small molecule agonists, cell-based qHTS assay with human liver microsomes (AID 1963577);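 further: p53 response element beta-lactamase reporter cells with liver microsomes plus NADPH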
How it was run: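 p53RE-bla cells; 5 h settle, 37 C/5% CO2; cpd + HLM 0.5 mg/mL + NADPH 0.5 mg/mL (final); 16 h 37 C; LiveBLAzer 2 h RT dark; fluorescence readout.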

[7] = p53 small molecule agonists, cell-based qHTS assay with rat liver microsomes (AID 1963578)
How it was run: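 Rat liver microsome activation: microsomes 0.5 mg/mL, NADPH 0.5 mg/mL final; p53RE-bla cells, 16 h 37 C; LiveBLAzer readout, 2 h RT dark.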

[8] = p53 small molecule agonists, cell-based qHTS assay with human liver microsomes: qHTS cell viability counter screen (AID 1963579); further: nearly all actives have a fitted effect of over 45% in size
How it was run: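 Luminescent CellTiter-Glo read-out, 30 min at room temperature, gauged cytotoxicity in p53RE-bla cells exposed 16 h at 37 C to DMSO-dissolved compounds with metabolic activation by human liver microsomes and NADPH, each 0.5 mg/mL final.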

[9] = p53 small molecule agonists, cell-based qHTS assay: qHTS cell viability counter screen (AID 1963581); further: nearly all actives have a fitted effect of over 45% in size
How it was run: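 p53RE-bla HCT-116 cells were exposed to compounds for 16 h at 37 C; after the beta-lactamase FRET read in the same wells, CellTiter-Glo was added and luminescence (intracellular ATP) read after 30 min at room temperature.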

[10] = biological target: 5-hydroxytryptamine receptor 2A (Homo sapiens) (UniProt P28223); assay: 5-hydroxytryptamine receptor 2A (HTR2A) small molecule agonists, cell-based qHTS assay (AID 1963587); further: nearly all actives have a fitted effect of over 30% in size
How it was run: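 Kinetic calcium-flux fluorescence (2 min, 1 sec intervals) after compound addition in agonist mode. HTR2A-CHO cells were cultured 18 h, then dye-loaded 1 h at 37 C.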

[11] = biological target: Muscarinic acetylcholine receptor M1 (Homo sapiens) (UniProt P11229); assay: Cholinergic receptor muscarinic 1 (CHRM1) small molecule antagonists, cell-based qHTS assay (AID 1963588); further: nearly all actives have a fitted effect of over 40% in size; further: potency means the concentration at half of the fitted maximal effect
How it was run: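 CHRM1-CHO calcium-flux assay, antagonist mode. Cells were seeded 18 h, dye-loaded 1 h at 37 C and given compound for 5 min at RT, then acetylcholine was added at 50nM. FDSS fluorescence was read 3 min; 15 concentrations, three runs.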

[12] = biological target: Muscarinic acetylcholine receptor M1 (Homo sapiens) (UniProt P11229); assay: Cholinergic receptor muscarinic 1 (CHRM1) small molecule agonists, cell-based qHTS assay (AID 1963589); further: nearly all actives have a fitted effect of over 35% in size
How it was run: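 CHO cells stably expressing human CHRM1, seeded 18 h at 37 C/5% CO2, dye-loaded 1 h at 37 C, then given compound in agonist mode; intracellular calcium fluorescence read kinetically at 1 s intervals. Fifteen concentrations, three independent runs.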

[13] = cAMP Responsive Elements (CRE) small molecule agonists, cell-based qHTS assay (AID 1963590)
How it was run: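 CRE-bla HEK 293T cells in DMEM with 10% dialyzed FBS, NEAA, pyruvate and 25 mM HEPES were plated 18 h at 37 C/5% CO2, then exposed to compounds in DMSO for 3 h before LiveBLAzer B/G FRET substrate addition.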

[14] = cAMP Responsive Elements (CRE) small molecule antagonists, cell-based qHTS assay (AID 1963591; active means well fitted inhibition curve with a large enough effect in the signal ratio in the repeat runs, not every such curve was filed as active; the % refers to the signal ratio)
How it was run: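 CRE-bla HEK293T cells were plated 18 h at 37 °C/5% CO2, pinned with compound in DMSO, then stimulated with NKH477 at 0.25 uM final for 3 h. LiveBLAzer B/G FRET substrate was added and plates incubated 2 h at room temperature.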

[15] = biological target: Beta-2 adrenergic receptor (Homo sapiens) (UniProt P07550); assay: Adrenergic beta2 receptor (ADRB2) small molecule antagonists, cell-based qHTS assay (AID 1963592); further: nearly all actives have a fitted effect of over 50% in size; further: potency means the concentration at half of the fitted maximal effect
How it was run: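 Cells (CHO, stable ADRB2 overexpression) incubated 18-20hr at 37C; compounds added from DMSO; agonist mix (1nM isoproterenol, 100uM IBMX, 25uM Ro-20-1724) added; 0.5hr RT; d2-cAMP and anti-cAMP-cryptate added; 1hr RT; 665/615 nm read.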

[16] = biological target: D(2) dopamine receptor (Homo sapiens) (UniProt P14416); assay: Dopamine D2 receptor (DRD2) small molecule agonists, cell-based qHTS assay (AID 1963594); further: nearly all actives have a fitted effect of over 35% in size
How it was run: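 cAMP accumulation in DRD2-HEK293 cells measured by HTRF after 1 h detection; compounds added 10 min before NKH477 (200nM […]) forskolin-analogue stimulation, 30 min at room temperature, with Ro20-1724 present at 0.1 mM final.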

[17] = biological target: 5-hydroxytryptamine receptor 2A (Homo sapiens) (UniProt P28223); assay: 5-hydroxytryptamine receptor 2A (HTR2A) small molecule antagonists, cell-based qHTS assay (AID 1963586); further: nearly all actives have a fitted effect of over 45% in size; further: potency means the concentration at half of the fitted maximal effect
How it was run: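 Antagonist-mode intracellular calcium assay: DOI (4 nM) added after 5 min compound pre-incubation at room temperature to dye-loaded HTR2A-CHO cells. Fluorescence followed for 3 min, sampled every second.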

[18] = p53 small molecule agonists, cell-based qHTS assay with rat liver microsomes: qHTS cell viability counter screen (AID 1963580); further: nearly all actives have a fitted effect of over 45% in size
How it was run: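 HCT-116 p53RE-bla, 4,000 cells/well, 5 h pre-incubation; cpd + rat liver microsomes 0.5 mg/mL + NADPH 0.5 mg/mL (final); 16 h, 37 C; CellTiter-Glo, 30 min RT; luminescence.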

[19] = p53 small molecule agonists, cell-based qHTS assay (AID 1963582; active means well fitted activation curve with a large enough effect in the signal ratio in the repeat runs, not every such curve was filed as active; the % refers to the signal ratio)
How it was run: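 p53RE-bla beta-lactamase reporter cells rested 5 h at 37 C/5% CO2, then received compounds in DMSO by pin transfer and were incubated 16 h at 37 C. LiveBLAzer B/G FRET substrate was loaded for 2 h at room temperature before fluorescence reading.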

[20] = biological target: D(2) dopamine receptor (Homo sapiens) (UniProt P14416); assay: Dopamine D2 receptor (DRD2) small molecule antagonists, cell-based qHTS assay (AID 1963595; active means well fitted inhibition curve with a large enough effect in the signal ratio in the repeat runs, with a control signal flat; the % refers to the signal ratio; further: potency means the concentration at half of the fitted maximal effect)
How it was run: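 Cells were plated and grown for 24 h at 37 °C. Ro20-1724 (0.1 mM final) went in first, then compound for 10 min. NKH477 (200 nM) with quinpirole (12 nM) followed for 30 min at RT, then HTRF detection reagents for 1 h.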

Measured: Potency

Gonadotropin-releasing hormone receptor (Homo sapiens), sequence (P30968 whole entry, looked up): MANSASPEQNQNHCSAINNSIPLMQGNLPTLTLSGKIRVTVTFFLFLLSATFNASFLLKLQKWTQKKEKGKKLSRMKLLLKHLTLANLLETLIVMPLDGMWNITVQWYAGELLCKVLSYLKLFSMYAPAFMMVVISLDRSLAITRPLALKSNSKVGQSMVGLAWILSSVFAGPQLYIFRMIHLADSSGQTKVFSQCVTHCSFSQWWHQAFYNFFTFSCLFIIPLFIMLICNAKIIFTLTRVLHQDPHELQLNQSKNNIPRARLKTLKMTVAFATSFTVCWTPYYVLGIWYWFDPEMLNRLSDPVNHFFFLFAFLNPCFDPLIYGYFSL
KiSS-1 receptor (Homo sapiens), sequence (Q969F8 whole entry, looked up): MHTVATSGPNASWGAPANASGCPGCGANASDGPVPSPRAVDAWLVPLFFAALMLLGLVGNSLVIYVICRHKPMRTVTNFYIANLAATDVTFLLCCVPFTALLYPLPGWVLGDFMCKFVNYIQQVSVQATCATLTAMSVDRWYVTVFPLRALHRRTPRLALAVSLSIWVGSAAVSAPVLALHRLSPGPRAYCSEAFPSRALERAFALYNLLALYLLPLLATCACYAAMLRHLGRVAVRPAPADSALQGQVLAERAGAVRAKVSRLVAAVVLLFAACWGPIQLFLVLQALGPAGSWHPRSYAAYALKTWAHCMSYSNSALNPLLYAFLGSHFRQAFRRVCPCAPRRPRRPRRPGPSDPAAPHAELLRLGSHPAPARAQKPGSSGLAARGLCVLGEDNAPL
5-hydroxytryptamine receptor 2A (Homo sapiens), sequence (P28223 whole entry, looked up): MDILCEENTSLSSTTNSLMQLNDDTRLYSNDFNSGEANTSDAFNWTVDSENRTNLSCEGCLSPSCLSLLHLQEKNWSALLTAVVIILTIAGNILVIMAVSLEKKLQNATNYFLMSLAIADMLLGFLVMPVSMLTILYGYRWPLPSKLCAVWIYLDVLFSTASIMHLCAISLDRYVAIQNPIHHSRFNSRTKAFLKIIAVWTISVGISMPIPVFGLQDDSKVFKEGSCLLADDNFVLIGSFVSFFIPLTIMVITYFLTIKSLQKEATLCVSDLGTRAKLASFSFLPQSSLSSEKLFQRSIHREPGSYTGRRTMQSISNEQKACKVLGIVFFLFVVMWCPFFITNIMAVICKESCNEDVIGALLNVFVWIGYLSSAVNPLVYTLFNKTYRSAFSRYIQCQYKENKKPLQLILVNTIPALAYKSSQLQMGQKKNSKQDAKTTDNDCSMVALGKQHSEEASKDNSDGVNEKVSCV
Beta-2 adrenergic receptor (Homo sapiens), sequence (P07550 whole entry, looked up): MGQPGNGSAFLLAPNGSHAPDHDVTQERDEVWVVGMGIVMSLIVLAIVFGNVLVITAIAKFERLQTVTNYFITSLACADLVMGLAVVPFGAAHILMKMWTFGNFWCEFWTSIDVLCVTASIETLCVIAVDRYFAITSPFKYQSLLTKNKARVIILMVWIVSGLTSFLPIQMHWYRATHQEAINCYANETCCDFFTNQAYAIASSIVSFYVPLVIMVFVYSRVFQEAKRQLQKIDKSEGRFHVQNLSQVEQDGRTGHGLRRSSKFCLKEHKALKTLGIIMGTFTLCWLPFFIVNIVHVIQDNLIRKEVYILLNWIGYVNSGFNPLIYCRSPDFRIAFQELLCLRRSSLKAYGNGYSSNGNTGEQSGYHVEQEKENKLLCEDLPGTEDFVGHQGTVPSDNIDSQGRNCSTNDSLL
Muscarinic acetylcholine receptor M1 (Homo sapiens), sequence (P11229 whole entry, looked up): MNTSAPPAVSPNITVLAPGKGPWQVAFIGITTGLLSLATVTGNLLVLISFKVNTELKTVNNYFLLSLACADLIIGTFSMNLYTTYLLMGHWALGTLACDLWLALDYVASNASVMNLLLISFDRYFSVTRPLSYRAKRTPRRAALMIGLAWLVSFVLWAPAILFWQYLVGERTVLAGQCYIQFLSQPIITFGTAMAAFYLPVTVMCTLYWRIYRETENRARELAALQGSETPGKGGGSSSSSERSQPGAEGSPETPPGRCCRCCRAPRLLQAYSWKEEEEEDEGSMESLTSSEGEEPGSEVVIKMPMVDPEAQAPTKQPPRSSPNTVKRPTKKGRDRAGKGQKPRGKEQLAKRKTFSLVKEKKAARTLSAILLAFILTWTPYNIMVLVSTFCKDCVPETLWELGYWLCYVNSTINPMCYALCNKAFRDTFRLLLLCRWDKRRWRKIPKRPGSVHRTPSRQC
D(2) dopamine receptor (Homo sapiens), sequence (P14416 whole entry, looked up): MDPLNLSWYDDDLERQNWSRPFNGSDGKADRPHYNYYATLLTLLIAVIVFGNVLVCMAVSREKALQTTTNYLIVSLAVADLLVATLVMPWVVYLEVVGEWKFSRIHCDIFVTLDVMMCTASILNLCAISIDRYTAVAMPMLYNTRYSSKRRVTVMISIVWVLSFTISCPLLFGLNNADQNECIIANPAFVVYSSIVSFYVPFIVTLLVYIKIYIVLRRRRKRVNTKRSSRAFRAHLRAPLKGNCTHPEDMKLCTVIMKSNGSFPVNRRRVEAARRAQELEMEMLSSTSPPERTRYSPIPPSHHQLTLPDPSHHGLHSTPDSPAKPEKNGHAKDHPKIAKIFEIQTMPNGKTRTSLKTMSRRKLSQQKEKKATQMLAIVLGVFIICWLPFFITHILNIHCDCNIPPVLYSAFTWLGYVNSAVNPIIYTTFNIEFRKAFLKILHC

C/C(=N\O)c1ccc(OCC(=O)N2CCCCC2)cc1
active: [2] 11.9 µM
not listed: [17] | [18] | [19] | [20]
inactive: all other assays above

COc1ccccc1NC(=O)c1cc2ccccc2cc1O
active: [2] 61.1 µM | [17] 21.1 µM | [15] 54.5 µM
not listed: [11] | [13] | [14] | [18] | [19] | [20]
inactive: all other assays above

COc1cc(O)cc(O)c1
not listed: [8]
inactive: all other assays above

CN(C)C(=O)C1(N2CCCCC2)CCN(CC[C@@]2(c3ccc(Cl)c(Cl)c3)CN(C(=O)c3ccccc3)CCO2)CC1
active: [1] 22.7 µM | [20] 64.1 µM
inactive: [2] | [3] | [4] | [5] | [6] | [7] | [8] | [10] | [12] | [15]

c1ccc(C[P+](c2ccccc2)(c2ccccc2)c2ccccc2)cc1
active: [11] 4.72 µM
not listed: [10] | [13] | [14] | [18] | [19] | [20]
inactive: all other assays above

O=C(O)CCCc1ccccc1
not listed: [8]
inactive: all other assays above

CCc1cccc(CC)c1
not listed: [11] | [18] | [19]
inactive: all other assays above

O=C(O)Cc1cn(-c2ccccc2)nc1-c1ccc(Cl)cc1
not listed: [9] | [13] | [14] | [18]
inactive: all other assays above

O=C(O)c1cc(-c2ccc(F)cc2F)ccc1O
inactive: [1] | [2] | [3] | [4] | [5] | [6] | [7] | [8] | [9] | [15] | [20]

O=C(Nc1ccccc1)c1ccccc1O
active: [2] 61.1 µM
not listed: [8]
inactive: all other assays above

O=Cc1c2ccccc2c(Cl)c2ccccc12
active: [2] 7.51 µM
not listed: [9] | [15] | [18] | [19]
inactive: all other assays above

CN[C@@H]1[C@H](O)[C@H](NC)[C@H]2O[C@@]3(O)C(=O)C[C@@H](C)O[C@H]3O[C@@H]2[C@H]1O
not listed: [9] | [10] | [11] | [12] | [15] | [17] | [18]
inactive: all other assays above

Nc1ccc(F)c([N+](=O)[O-])c1
not listed: [17] | [18] | [19]
inactive: all other assays above

CCCCCCCCCCCCc1ccc(O)cc1
active: [1] 27.3 µM | [20] 61.1 µM
not listed: [9] | [11] | [12] | [13] | [14] | [18] | [19]
inactive: all other assays above

CCc1nnc(NS(=O)(=O)c2ccc(N)cc2)s1
not listed: [8]
inactive: all other assays above
